What all share (assay): NCI-60 one-dose screen, 48 h (100 = growth as untreated, 0 = no growth, -100 = all killed)
Conditions in all cases: 10 µM unless noted

Assay [1] concerns T-47D breast.
Assay [2] concerns BT-549 breast.
The test system of assay [3] is MDA-MB-435 melanoma.
Assay [4] deals with SW-620 colon.
The test system of assay [5] is MCF7 breast.
Assay [6] has as its system HCT-116 colon.
Assay [7] relates to HCC-2998 colon.
Assay [8] concerns KM12 colon.

Structures are written as SMILES. This is part of a sample that, as a whole, favours compounds with a hit. Of some 83,000 tested, about 20% had one in any assay.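 Values shown are percent growth following 48 h exposure of cells in 96-well plates to a single concentration of compound; below 10 was considered active.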 Values without a mark were called inactive. Active and inactive are the calls of the source.

For `O=[N+]([O-])c1ccc(NS(=O)(=O)c2ccc(Cl)c(Cl)c2)cc1`, the growth is 60.2% in assay [1]; 76.8% in assay [2]; 88.9% in assay [3]; 103% in assay [4]; 79.7% in assay [5]; 85.3% in assay [6]. Besides, the growth in assay [7] was 68.9%; in assay [8], 90.1%.

With `Cc1ccc(/C=C(/C#N)n2nnc3ncccc32)cc1`, the growth in assay [1] is 5.39% (active); in assay [2] it was 11.3%; in assay [3], -52.9% (active); in assay [4], 9.59% (active); in assay [5], 14.5%; in assay [6] it was 4.5% (active). The results for the growth in assay [7] and in assay [8] were 15.7% and 24.6%, respectively.

For the compound `Cc1ccc(C(NC(=O)c2ccccc2)c2ccc3cccnc3c2O)cc1` (stereo unspecified), the growth was 25.1% in assay [1]; 25.5% in assay [2]; 30% in assay [3]; 31.3% in assay [4]; 24.8% in assay [5]; 22.8% in assay [6]. Moreover, the figures for the growth in assay [7] and in assay [8] were 30.7% and 26.5%, respectively.

For `CCC(=O)Nc1cc2c(cc1Cl)-c1ccccc1C2`, the growth in assay [1] is 85.2%; in assay [2], 86.1%; in assay [3], 113%; in assay [4], 101%; in assay [5], 95.2%; in assay [6] it was 99.2%. Also, the growth in assay [7] is 87%; in assay [8] it was 95.2%.

For `O=C1C(=O)/C(=C/c2ccccc2)CCCCCC/C1=C/c1ccccc1`, the growth in assay [1] is 47.6%; in assay [2], 16.4%; in assay [3], -41.8% (active); in assay [4] it was -19.1% (active); in assay [5] it was 6.04% (active); in assay [6], -23.7% (active). Besides, the growth in assay [7] is -22.3% (active); in assay [8], -23.6% (active).

Take `Cc1[nH]cnc1/C=C1\SC(N2CCCCC2)=NC1=O`: the growth in assay [1] is 104%; in assay [2] it was 105%; in assay [3], 108%; in assay [4], 107%; in assay [5] it was 108%; in assay [6] it was 106%. The growth in assay [7] was 101%; in assay [8], 114%.

For the compound `COc1cc(-c2nc3nc4sc(C)c(C)c4c(=O)n3[nH]2)cc(OC)c1OC`, the growth in assay [1] is 57%; in assay [2], 77.8%; in assay [3], 7.6% (active); in assay [4], 79.1%; in assay [5], 35.7%; in assay [6], 75.9%. Further, the growth was 94.2% in assay [7] and 76.6% in assay [8].

On to `N#CC(C#N)C(C#N)C#N`, for which the growth was 87.9% in assay [1]; 89.5% in assay [2]; 99.8% in assay [3]; 99.1% in assay [4]; 95.5% in assay [5]; 86.8% in assay [6]. Further, the results for the growth in assay [7] and in assay [8] were 98.4% and 102%, respectively.

Turning to `CCCCCCCCCCCCCCCCCC1=NC(C)(CO)CO1` (stereo unspecified), the growth was 87.7% in assay [1]; 92.9% in assay [2]; 103% in assay [3]; 108% in assay [4]; 121% in assay [5]; 105% in assay [6]. Also, the growth in assay [7] is 98.3%; in assay [8], 102%.

Regarding `C[C@@H]1CN(c2nc3c(cc2F)c(=O)c(C(=O)O)cn3C(C)(C)C)C[C@H](C)N1`, the growth in assay [1] was 95.5%; in assay [2] it was 107%; in assay [3], 107%; in assay [4], 100%; in assay [5], 113%; in assay [6], 92.2%. Besides, the growth in assay [7] was 98.1%; in assay [8], 98.5%.

In the case of `COc1cc(C2CC(C3C(=O)N(C)C(=O)N(C)C3=O)=NN2c2cc(Cl)cc(Cl)c2)cc(OC)c1OC` (stereo unspecified), the growth in assay [1] is 79.4%; in assay [2], 99.2%; in assay [3], 98%; in assay [4] it was 94.7%; in assay [5], 90.4%; in assay [6] it was 87.3%. Also, the growth was 87.7% in assay [7] and 91.8% in assay [8].

Take `CCCCCCC(CC#N)(CCC)CCCC` (stereo unspecified): the growth in assay [1] is 112%; in assay [2], 120%; in assay [3] it was 103%; in assay [4] it was 107%; in assay [5], 96.1%; in assay [6], 104%. In addition, the growth in assay [7] is 110%; in assay [8], 111%.

Take `N#CSCC1CC(O)(c2ccccc2)C(c2ccccc2)C(c2ccc(Cl)cc2)O1` (stereo unspecified): the growth is -35.3% (active) in assay [1]; -57.8% (active) in assay [2]; -65.2% (active) in assay [3]; -76.2% (active) in assay [4]; -51.5% (active) in assay [5]; -92.9% (active) in assay [6]. For the same compound, the growth in assay [7] was -86.2% (active); in assay [8] it was -96% (active).

Regarding `O=CN1N=C(c2ccc(Nc3ccnc4cc(Cl)ccc34)cc2)CC1c1ccc(Cl)cc1` (stereo unspecified), the growth was 23.1% in assay [1]; 55.3% in assay [2]; -19.6% (active) in assay [3]; 32.9% in assay [4]; 18.4% in assay [5]; 11.7% in assay [6]. The values for the growth in assay [7] and in assay [8] were -20.4% (active) and 9.13% (active), respectively.

With `CC1(C)CC2(C)CC(=O)C1C(C(=O)O)C2C(=O)O` (stereo unspecified), the growth in assay [1] is 94.9%; in assay [2] it was 116%; in assay [3] it was 118%; in assay [4], 108%; in assay [5], 95.5%; in assay [6], 113%. In addition, the growth in assay [7] was 103%; in assay [8], 107%.

Turning to `COC(=O)[C@H](Cc1cn(C)cn1)NC(=O)[C@@H](NC(=O)Nc1cc(C(F)(F)F)cc(C(F)(F)F)c1)C(C)C`, the growth in assay [1] is -71.8% [100 µM] (active); in assay [2], -98% [100 µM] (active); in assay [3], -87.3% [100 µM] (active); in assay [4] it was -47.5% [100 µM] (active); in assay [5], -64.1% [100 µM] (active); in assay [6], -91.6% [100 µM] (active). The growth in assay [7] is -86.7% [100 µM] (active); in assay [8] it was -88.7% [100 µM] (active).

For `Cc1nn(-c2ccccc2)c2nc(N)c(C3=NCCO3)nc12`, the growth in assay [1] is 77.5%; in assay [2], 92.6%; in assay [3], 101%; in assay [4], 92.6%; in assay [5], 83.6%; in assay [6], 95.8%. In addition, the growth in assay [7] was 101%; in assay [8] it was 104%.

On to `Cc1ccc(S(=O)(=O)N2CCN(C(=O)CSc3nc4ccc(C)cc4[nH]3)CC2)cc1`, for which the growth in assay [1] is 99.8%; in assay [2], 106%; in assay [3], 109%; in assay [4], 102%; in assay [5] it was 98.3%; in assay [6], 103%. The growth in assay [7] is 122%; in assay [8], 105%.

Regarding `O=C(O)CCNS(=O)(=O)c1ccc(-c2ccccc2)cc1`, the growth in assay [1] was 108%; in assay [2] it was 127%; in assay [3], 102%; in assay [4], 95.4%; in assay [5] it was 106%; in assay [6], 108%. In addition, the growth in assay [7] is 111%; in assay [8], 117%.

Regarding `OCCCc1n(Cc2ccc3ccccc3c2)c2ccccc2[n+]1Cc1ccc2ccccc2c1`, the growth in assay [1] was 13.2%; in assay [2], 5.33% (active); in assay [3] it was 0.65% (active); in assay [4], 19.3%; in assay [5], 9.45% (active); in assay [6], 10.4%. Further, the values for the growth in assay [7] and in assay [8] were 12.5% and -20.9% (active), respectively.

Take `CCSc1nc(-c2ccc(F)cc2)c(C#N)c(=O)[nH]1`: the growth in assay [1] is 120%; in assay [2], 105%; in assay [3], 101%; in assay [4], 107%; in assay [5] it was 102%; in assay [6], 109%. Also, the growth in assay [7] was 99.8%; in assay [8] it was 100%.

For `COc1ccc(OC)c(CCn2cncc2-c2c[nH]c3cc(Br)ccc23)c1`, the growth in assay [1] was 6.48% (active); in assay [2], 14.1%; in assay [3], 11.8%; in assay [4] it was 33.7%; in assay [5], 17.2%; in assay [6], 23.6%. The growth in assay [7] was 69.6%; in assay [8], 41.7%.

`C(#Cc1ccccc1C#Cc1ccccn1)c1ccc(OCCCCCCOc2ccc(C#Cc3ccccc3C#Cc3ccccn3)cc2)cc1`: the growth is 36.5% in assay [1]; 39.6% in assay [2]; 25.6% in assay [3]; 62.6% in assay [4]; 21.1% in assay [5]; 38.4% in assay [6]. The growth in assay [7] is 58.8%; in assay [8], 37.1%.

With `O=C(O)c1ccc2cccnc2c1O`, the growth is 10.3% in assay [1]; -16.5% (active) in assay [2]; 10.1% in assay [3]; 26.1% in assay [4]; 10.8% in assay [5]; 2.32% (active) in assay [6]. The results for the growth in assay [7] and in assay [8] were 10.2% and 15.1%, respectively.

`O=C(O)C1CCN(S(=O)(=O)c2ccc(-c3ccccc3)cc2)CC1`: the growth in assay [1] is 107%; in assay [2], 109%; in assay [3], 120%; in assay [4] it was 98.2%; in assay [5], 101%; in assay [6], 112%. The growth in assay [7] was 93.6%; in assay [8], 111%.

`CCCCOP(=O)(OCCCC)C(C(=O)OCC)C(CC(=O)OCC)C(=O)OCC` (stereo unspecified): the growth was 114% in assay [1]; 114% in assay [2]; 104% in assay [3]; 106% in assay [4]; 93.1% in assay [5]; 112% in assay [6]. Further, the growth in assay [7] was 109%; in assay [8], 111%.

Take `COc1cccc2c1C(=O)c1c(O)c3c(c(O)c1C2=O)C[C@@](O)(C(C)=O)C[C@@H]3O[C@H]1C[C@H](N)[C@H](O)[C@H](C)O1`: the growth in assay [1] is -12.2% (active); in assay [2] it was -58.8% (active); in assay [3] it was -98.7% (active); in assay [4], -12.8% (active); in assay [5] it was 0% (active); in assay [6], 0.333% (active). For the same compound, the growth in assay [7] is -70.4% (active); in assay [8] it was -14.9% (active).

`CC(C)CC1NC(=O)C(CCCN)NC(=O)C(C(C)C)NC(=O)C2CCCN2C(=O)C(Cc2ccccc2)NC(=O)C(CC(C)C)NC(=O)C(CCCN)NC(=O)C(C(C)C)NC(=O)C2CCCN2C(=O)C(Cc2ccccc2)NC1=O` (stereo unspecified): the growth was -37.2% (active) in assay [1]; -77.7% (active) in assay [2]; -83.6% (active) in assay [3]; -75.6% (active) in assay [4]; -61.5% (active) in assay [5]; -92.2% (active) in assay [6]. Moreover, the growth in assay [7] is -36.2% (active); in assay [8], -75% (active).

Turning to `COc1ccc(C(=O)/C=C/c2ccc(C)cc2)cc1OC`, the growth was 59.3% in assay [1]; 89.8% in assay [2]; 97.1% in assay [3]; 24.7% in assay [4]; 35.5% in assay [5]; 30.1% in assay [6]. The growth in assay [7] was 90.1%; in assay [8], 20.1%.

With `Cc1ccc(N/N=C(/C(=O)c2ccc(Cl)cc2)c2nc(C)cc(=O)[nH]2)cc1`, the growth in assay [1] is 88.3%; in assay [2] it was 118%; in assay [3], 123%; in assay [4], 93.7%; in assay [5], 91%; in assay [6] it was 86.9%. The growth was 116% in assay [7] and 115% in assay [8].

Regarding `COc1cc(-c2n[nH]nc2-c2ccccn2)cc(OC)c1OC`, the growth was 87.2% in assay [1]; 117% in assay [2]; 106% in assay [3]; 106% in assay [4]; 96.2% in assay [5]; 104% in assay [6]. The growth in assay [7] was 105%; in assay [8] it was 102%.

Consider `COc1ccc(C2=NN(C(C)=O)C(c3c(C)nn(-c4ccccc4)c3N3CCOCC3)C2)cc1` (stereo unspecified), for which the growth in assay [1] was 93.3%; in assay [2] it was 77%; in assay [3], 97.2%; in assay [4], 96.6%; in assay [5], 91.7%; in assay [6] it was 82.3%. In addition, the growth in assay [7] was 102%; in assay [8], 100%.
